# According to PubChem BioAssay (NCI):
# The panel holds about 83,000 compounds, 20% with a hit somewhere; the sample as a whole holds those more often.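 Note: values are percent growth. 100 is the growth of untreated cells, values between 100 and 0 indicate rising inhibition; between -100 and 0 indicates cell death.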 Unmarked numbers belong to inactive results. Calls of active or inactive are those of the source. The calls were made as follows: active = growth percent below 10; inactive = the rest.
# How the values were obtained:
# Test in all cases: NCI-60 one-dose screen, 48 h (100 = growth as untreated, 0 = no growth, -100 = all killed)
# Conditions in all cases: 10 µM unless noted
# NCI-H23 lung = test system: NCI-H23 lung
# NCI-H226 lung = test system: NCI-H226 lung
# NCI-H322M lung = test system: NCI-H322M lung
# HOP-62 NSCLC = test system: HOP-62 NSCLC
# NCI-H460 lung = test system: NCI-H460 lung
# NCI-H522 lung = test system: NCI-H522 lung
# A549/ATCC NSCLC = test system: A549/ATCC NSCLC
# 786-0 renal = test system: 786-0 renal
# COLO 205 colon = test system: COLO 205 colon
# DU-145 prostate = test system: DU-145 prostate
# K-562 leukemia = test system: K-562 leukemia
# MALME-3M melanoma = test system: MALME-3M melanoma
# MDA-MB-231 breast = test system: MDA-MB-231 breast
# RXF 393 renal = test system: RXF 393 renal
# SF-268 CNS = test system: SF-268 CNS
# SF-295 CNS = test system: SF-295 CNS
# SF-539 CNS = test system: SF-539 CNS
# UACC-257 melanoma = test system: UACC-257 melanoma
# M14 melanoma = test system: M14 melanoma
# HCT-15 colon = test system: HCT-15 colon
Structure (SMILES),growth (NCI-H23 lung),growth (NCI-H226 lung),growth (NCI-H322M lung),growth (HOP-62 NSCLC),growth (NCI-H460 lung),growth (NCI-H522 lung),growth (A549/ATCC NSCLC),growth (786-0 renal),growth (COLO 205 colon),growth (DU-145 prostate),growth (K-562 leukemia),growth (MALME-3M melanoma),growth (MDA-MB-231 breast),growth (RXF 393 renal),growth (SF-268 CNS),growth (SF-295 CNS),growth (SF-539 CNS),growth (UACC-257 melanoma),growth (M14 melanoma),growth (HCT-15 colon)
Cc1scc2c1N(C(=O)CN1CCN(C)CC1)c1ccccc1NC2=O,93.9%,109%,105%,103%,124%,104%,104%,98.8%,108%,118%,108%,108%,99.6%,111%,110%,101%,112%,106%,111%,107%
[O-]/[N+](=C\C=C\c1ccccc1)c1ccccc1,103%,97.8%,113%,116%,107%,102%,144%,101%,141%,111%,98.1%,158%,102%,405%,101%,102%,103%,127%,115%,104%
NC(=O)c1ncn([C@@H]2O[C@H](CO)[C@@H](O)[C@H]2O)n1,99.1%,106%,88.3%,97.2%,100%,70.6%,91.2%,95.6%,82.6%,82.7%,88.3%,92.7%,89.5%,119%,109%,95.5%,108%,103%,98.8%,83.7%
Cc1nnc(Nc2ccc(NC(=O)Nc3ccc(Cl)cc3)cc2)c2ccccc12,48.8%,71.9%,47.8%,4.62% (active),26.1%,30.3%,26.4%,-27.8% (active),28.2%,57.8%,-16.7% (active),-9.9% (active),23.1%,-39.7% (active),48.7%,4.8% (active),16.2%,73.8%,37.3%,6.39% (active)
CCOc1cccc(C2CC(=O)Nc3cc4c(cc32)OCO4)c1 (stereo not given),77.9%,65%,91.1%,87%,94.2%,66.5%,94.2%,93.4%,96.8%,94.5%,48.2%,83.4%,111%,78.8%,89.4%,76%,91.7%,94.5%,102%,77.3%
O=C(Nc1ccc(Cl)cc1)c1cc2c(cc1O)[nH]c1ccccc12,-22.5% (active),35.9%,26.9%,-2.15% (active),12.5%,-14.4% (active),30%,6.54% (active),87.3%,28.4%,10.9%,23.1%,36.1%,1.97% (active),34.4%,-43% (active),12.4%,-21.1% (active),31%,32%
COc1cc([C@@H]2c3cc4c(cc3C(O[C@@H]3O[C@@H]5CO[C@@H](c6cccs6)OC5[C@H](O)[C@H]3O)C3COC(=O)[C@@H]32)OCO4)cc(OC)c1O (stereo not given in full),-32.5% (active),-53.9% (active),7.81% (active),-39.8% (active),-36.7% (active),-53.7% (active),-48.3% (active),-40.6% (active),-23.8% (active),-33.4% (active),4.5% (active),-28.7% (active),-18.8% (active),-72.3% (active),-17.1% (active),-19.9% (active),-35.5% (active),-19.7% (active),-43.2% (active),5.54% (active)
CCCCCCCCCCCCCCCCCC1=NC(C)(C)CN1CCO,38.9%,17.6%,59.8%,-74.9% (active),-51.7% (active),-58.2% (active),-28.9% (active),-53.6% (active),-59.9% (active),2.01% (active),-49.5% (active),11.8%,-61.7% (active),-47.3% (active),-67.1% (active),-2.44% (active),-80.6% (active),-10.6% (active),-74.7% (active),-55.4% (active)
O=C(Cn1ccnc1)NC(c1ccccc1)c1ccccc1,94.8%,100%,98.7%,96%,103%,93.2%,105%,103%,109%,112%,98.6%,104%,99.6%,104%,97.7%,97.6%,86.2%,104%,102%,101%
O=C(Nc1cccc([N+](=O)[O-])c1)c1cccc(C(=O)Nc2cccc([N+](=O)[O-])c2)c1,107%,71%,77.1%,106%,74%,22.5%,59.9%,73.9%,120%,84.5%,91.2%,49.5%,83.1%,29.4%,30.2%,67.3%,84.3%,77%,85.4%,85.5%
NC(=O)c1ccccc1NC(=O)c1ccccc1Cl,104%,105%,109%,112%,114%,96.5%,98.3%,102%,121%,113%,89.9%,130%,99.6%,82.1%,108%,90.5%,109%,88.7%,112%,95.6%
CCN1C[C@@H](C)n2c(c(O)c3c(=O)n(Cc4ccc(F)c(Cl)c4)nc(C(=O)NC)c32)C1=O,11.3%,26.4%,18.4%,26%,15.2%,69.3%,11%,18.4%,101%,22.6%,42%,5.1% (active),50.7%,2.79% (active),23.2%,0.0694% (active),3.53% (active),3.7% (active),30.4%,6.16% (active)
COc1ccc(-c2c(-c3cc(OC)c(OC)c(OC)c3)noc2N)cc1,31.1%,16%,43.2%,41.4%,7.26% (active),-28.9% (active),22.3%,20%,-72% (active),-3.15% (active),11.8%,67.5%,17.1%,26.5%,23.8%,8.4% (active),19.3%,77.5%,15.2%,28%
COc1ccc(C2=NN(C(C)=O)C(c3cc(OC)c(OC)c(OC)c3)C2)cc1 (stereo not given),101%,119%,119%,105%,108%,67.7%,108%,108%,108%,107%,75.4%,120%,109%,111%,94.4%,95.4%,91.5%,113%,98.3%,84.6%
